# Data from PubChem BioAssay (EPA / NIEHS).
# Inconclusive results are not listed. The source made the active and inactive calls. The calls were made as follows: active = hit-call score of the fitted dose curve at least 0.9, where 1 is the maximum; inconclusive = response in the unintended direction; inactive = score below 0.9.
# Molecular target: human Serotonin Transporter (SERT), SLC6A4 (gene 6532) (UniProt P31645)
# Test: NVS_TR_hSERT: NovaScreen (NVS) Transporter Assay for human Serotonin Transporter (SERT) (AID 2283372)
# Summary of the method: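 Human platelet membrane preparation; displacement of radioligand from serotonin transporter measured after 1 h by filtration and scintillation counting. Single 25 uM duplicate screen, then concentration series for actives, with DMSO as negative baseline.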
# human Serotonin Transporter (SERT), SLC6A4 (gene 6532), sequence (P31645 whole entry, looked up): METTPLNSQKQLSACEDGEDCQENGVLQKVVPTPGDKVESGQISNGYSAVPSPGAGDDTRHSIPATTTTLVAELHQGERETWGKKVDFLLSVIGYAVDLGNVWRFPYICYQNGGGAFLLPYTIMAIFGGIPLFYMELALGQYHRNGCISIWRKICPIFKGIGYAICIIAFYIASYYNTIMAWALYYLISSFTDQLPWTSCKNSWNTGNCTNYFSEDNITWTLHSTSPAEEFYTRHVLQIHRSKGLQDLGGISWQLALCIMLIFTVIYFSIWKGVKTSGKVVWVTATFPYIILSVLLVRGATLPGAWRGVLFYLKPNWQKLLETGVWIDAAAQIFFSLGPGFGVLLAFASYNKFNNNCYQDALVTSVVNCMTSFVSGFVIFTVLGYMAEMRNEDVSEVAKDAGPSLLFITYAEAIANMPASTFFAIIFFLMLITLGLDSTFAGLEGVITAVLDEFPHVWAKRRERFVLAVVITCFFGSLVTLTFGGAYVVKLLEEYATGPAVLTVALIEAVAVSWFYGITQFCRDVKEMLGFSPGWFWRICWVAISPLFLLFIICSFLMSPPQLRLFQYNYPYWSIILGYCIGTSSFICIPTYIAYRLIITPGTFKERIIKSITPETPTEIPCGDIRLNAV
SMILES,outcome,AC50
C[N+]1(C)CCCCC1,inactive,
Nc1c(Cl)cc([N+](=O)[O-])cc1Cl,inactive,
CCCOCC(=Nc1ccc(Cl)cc1C(F)(F)F)n1ccnc1,inactive,
CC(C)=CC1C(C(=O)OCN2C(=O)C3=C(CCCC3)C2=O)C1(C)C (centres undefined),inactive,
CCOP(=S)(OCC)Oc1ccc([N+](=O)[O-])cc1,,7.25 µM (active)
COc1ccc(C(=CC(=O)N2CCOCC2)c2ccc(Cl)cc2)cc1OC,inactive,

# Tested on: rat Norepinephrine Transporter (NET), gene 83511
# Test: NVS_TR_rNET: NovaScreen (NVS) Transporter Assay for rat Norepinephrine Transporter (NET) (AID 2283373)
# Description: NVS_TR_rNET is a biochemical, single-readout assay that uses extracted gene-proteins from Rat forebrain membranes in a tissue-based cell-free assay. Measurements were taken 1 hour after chemical dosing in a 48-well plate.NVS_TR_rNET is one of one assay component(s) measured or calculated from the NVS_TR_rNET assay. It is designed to make measurements of radioligand binding, a form of binding reporter, as detected with scintillation counting signals by Filter-based radiodetection technology.Data from the assay component NVS_TR_rNET was analyzed into 1 assay endpoint. This assay endpoint, NVS_TR_rNET, was analyzed in the positive analysis fitting direction relative to DMSO as the negative control and baseline of activity. Using a type of binding reporter, loss-of-signal activity can be used to understand changes in the binding as they relate to the gene Slc6a2. Furthermore, this assay endpoint can be referred to as a primary readout, because the performed assay has only produced 1 assay endpoint. To generalize the intended target to other relatable targets, this assay endpoint is annotated to the transporter intended target family, where the subfamily is neurotransmitter transporter.
# Binding assays used specific radioligands (tritiated, iodinated) with non-radioactive competitive displacement ligands in agonist or antagonist protocols (as indicated) and various reference compounds and inhibitors to titrate specific binding to receptors and transporters. Most enzyme assays (CYPs, kinases, phosphatases, proteases, HDACs) used recombinant protein and specific substrates (fluorescence mostly, some colorimetric and radioactive) and inhibitors, followed by a biochemical separation of substrate and product. All assays for the biochemical HTS were initially run in duplicate at a single concentration (10 uM for CYP450 assays and 25 uM for all others). […] Each assay was run with positive and negative controls, and concurrent controls on every plate. […]
SMILES,AC50,outcome
Cc1cc(C2CC2)nc(Nc2ccccc2)n1,5.69 µM (active),
CCC(=O)Nc1ccc(Cl)c(Cl)c1,4.96 µM (active),
CC[C@H](C)[C@H]1O[C@]2(C=C[C@@H]1C)C[C@@H]1C[C@@H](C/C=C(\C)[C@@H](O[C@H]3C[C@H](OC)[C@@H](O[C@H]4C[C@H](OC)[C@@H](NC)[C@H](C)O4)[C@H](C)O3)[C@@H](C)/C=C/C=C3\CO[C@@H]4[C@H](O)C(C)=C[C@@H](C(=O)O1)[C@]34O)O2,,inactive

# Molecular target: human Dopamine Transporter (DAT), SLC6A3 (gene 6531) (UniProt Q01959)
# Sequence (Q01959 whole entry, looked up): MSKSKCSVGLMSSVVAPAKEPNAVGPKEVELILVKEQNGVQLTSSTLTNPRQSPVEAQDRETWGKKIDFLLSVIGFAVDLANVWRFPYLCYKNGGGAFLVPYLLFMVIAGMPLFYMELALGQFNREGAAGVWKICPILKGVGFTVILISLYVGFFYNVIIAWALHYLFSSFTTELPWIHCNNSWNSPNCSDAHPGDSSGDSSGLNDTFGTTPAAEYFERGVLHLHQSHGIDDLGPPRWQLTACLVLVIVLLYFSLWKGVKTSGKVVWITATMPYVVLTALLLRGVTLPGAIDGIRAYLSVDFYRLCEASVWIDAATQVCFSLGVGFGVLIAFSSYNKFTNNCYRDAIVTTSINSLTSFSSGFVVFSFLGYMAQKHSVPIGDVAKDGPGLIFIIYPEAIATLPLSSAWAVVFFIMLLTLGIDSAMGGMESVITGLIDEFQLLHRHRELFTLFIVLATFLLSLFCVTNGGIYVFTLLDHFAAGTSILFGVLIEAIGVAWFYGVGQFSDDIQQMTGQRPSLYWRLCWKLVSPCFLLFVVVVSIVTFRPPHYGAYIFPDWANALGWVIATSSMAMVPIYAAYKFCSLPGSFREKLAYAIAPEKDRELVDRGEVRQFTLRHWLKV
# Test: NVS_TR_hDAT: NovaScreen (NVS) Transporter Assay for human Dopamine Transporter (DAT) (AID 2283374);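 also: activity means loss of bound radioligand signal relative to DMSO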
# Summary of the method: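 hDAT membranes + tritiated/iodinated radioligand, competitive displacement; 1 h; filter scintillation readout. Single conc 25 uM (duplicate), then conc-response for actives. DMSO = negative control.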
SMILES,AC50,outcome
Nc1c(Cl)cc([N+](=O)[O-])cc1Cl,25 µM (active),
CCCOCC(=Nc1ccc(Cl)cc1C(F)(F)F)n1ccnc1,10.2 µM (active),
CC(C)=CC1C(C(=O)OCN2C(=O)C3=C(CCCC3)C2=O)C1(C)C (centres undefined),,inactive
CC(COc1ccc(Oc2ccccc2)cc1)Oc1ccccn1 (centres undefined),,inactive
C#CCC1=C(C)C(OC(=O)C2C(C=C(C)C)C2(C)C)CC1=O (centres undefined),12 µM (active),
CCC(=O)Nc1ccc(Cl)c(Cl)c1,6.22 µM (active),
CSc1nnc(C(C)(C)C)c(=O)n1N,,inactive
CCCCOC(=O)c1ccccc1C(=O)O,8.41 µM (active),
C=C(C)[C@H]1Cc2c(ccc3c2O[C@@H]2COc4cc(OC)c(OC)cc4[C@@H]2C3=O)O1,,inactive
CC1(C(=O)Nc2ccc(O)c(Cl)c2Cl)CCCCC1,4.68 µM (active),
C[Si](Cn1cncn1)(c1ccc(F)cc1)c1ccc(F)cc1,9.33 µM (active),
CC[C@H](C)[C@H]1O[C@]2(C=C[C@@H]1C)C[C@@H]1C[C@@H](C/C=C(\C)[C@@H](O[C@H]3C[C@H](OC)[C@@H](O[C@H]4C[C@H](OC)[C@@H](NC)[C@H](C)O4)[C@H](C)O3)[C@@H](C)/C=C/C=C3\CO[C@@H]4[C@H](O)C(C)=C[C@@H](C(=O)O1)[C@]34O)O2,,inactive
CC(C)N(C(=O)SCC(Cl)=C(Cl)Cl)C(C)C,7.84 µM (active),
CC(C)[C@H](C(=O)O[C@H](C#N)c1cccc(Oc2ccccc2)c1)c1ccc(Cl)cc1,16.2 µM (active),
O=[N+]([O-])c1cc(C(F)(F)F)c(Cl)c([N+](=O)[O-])c1Nc1ncc(C(F)(F)F)cc1Cl,,inactive
CC(C1CC1)C(O)(Cn1cncn1)c1ccc(Cl)cc1 (centres undefined),0.175 µM (active),
CCCCOC(=O)[C@@H](C)Oc1ccc(Oc2ccc(C#N)cc2F)cc1,,inactive
FC(F)C(F)(F)OCC(Cn1cncn1)c1ccc(Cl)cc1Cl (centres undefined),7.59 µM (active),

# Molecular target: rat Serotonin Transporter (SERT), Slc6a4 (gene 25553) (UniProt P31652)
# Sequence (P31652 whole entry, looked up): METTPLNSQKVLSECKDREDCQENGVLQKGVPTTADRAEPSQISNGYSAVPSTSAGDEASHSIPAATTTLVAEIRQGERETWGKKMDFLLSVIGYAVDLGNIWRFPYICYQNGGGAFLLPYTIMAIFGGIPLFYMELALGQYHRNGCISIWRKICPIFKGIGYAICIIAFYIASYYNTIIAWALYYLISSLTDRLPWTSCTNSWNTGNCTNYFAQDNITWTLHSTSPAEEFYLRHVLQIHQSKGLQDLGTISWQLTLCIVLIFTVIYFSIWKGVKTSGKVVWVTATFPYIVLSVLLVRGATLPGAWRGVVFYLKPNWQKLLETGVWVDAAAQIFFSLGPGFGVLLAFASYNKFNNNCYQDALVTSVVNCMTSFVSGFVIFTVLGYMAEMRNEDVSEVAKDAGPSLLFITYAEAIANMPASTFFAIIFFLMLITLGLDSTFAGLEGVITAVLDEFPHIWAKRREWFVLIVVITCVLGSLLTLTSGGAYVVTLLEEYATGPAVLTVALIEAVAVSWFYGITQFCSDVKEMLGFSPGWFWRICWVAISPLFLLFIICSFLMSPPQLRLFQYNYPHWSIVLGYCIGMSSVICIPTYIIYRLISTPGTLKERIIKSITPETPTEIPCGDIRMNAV
# Test: NVS_TR_rSERT: NovaScreen (NVS) Transporter Assay for rat Serotonin Transporter (SERT) (AID 2283375)
# Summary of the method: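 Rat forebrain membranes were incubated with test chemical for 1 hour; radioligand binding to SERT was measured by filter-based scintillation counting. Primary screen ran in duplicate at 25 uM, with actives followed up in concentration series; DMSO served as negative control.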
SMILES,AC50,outcome
Nc1c(Cl)cc([N+](=O)[O-])cc1Cl,3.3 µM (active),
CCCOCC(=Nc1ccc(Cl)cc1C(F)(F)F)n1ccnc1,,inactive
CC(C)=CC1C(C(=O)OCN2C(=O)C3=C(CCCC3)C2=O)C1(C)C (centres undefined),,inactive
CCOP(=S)(OCC)Oc1ccc([N+](=O)[O-])cc1,8.93 µM (active),
COc1ccc(C(=CC(=O)N2CCOCC2)c2ccc(Cl)cc2)cc1OC,,inactive
CC(C)N(C(=O)SCC(Cl)=C(Cl)Cl)C(C)C,,inactive

# Molecular target: Norway rat Vesicular Monoamine Transporter (VMAT2), neurotransmitter transporter, Slc18a2 (gene 25549) (UniProt Q01827)
# Sequence (Q01827 whole entry, looked up): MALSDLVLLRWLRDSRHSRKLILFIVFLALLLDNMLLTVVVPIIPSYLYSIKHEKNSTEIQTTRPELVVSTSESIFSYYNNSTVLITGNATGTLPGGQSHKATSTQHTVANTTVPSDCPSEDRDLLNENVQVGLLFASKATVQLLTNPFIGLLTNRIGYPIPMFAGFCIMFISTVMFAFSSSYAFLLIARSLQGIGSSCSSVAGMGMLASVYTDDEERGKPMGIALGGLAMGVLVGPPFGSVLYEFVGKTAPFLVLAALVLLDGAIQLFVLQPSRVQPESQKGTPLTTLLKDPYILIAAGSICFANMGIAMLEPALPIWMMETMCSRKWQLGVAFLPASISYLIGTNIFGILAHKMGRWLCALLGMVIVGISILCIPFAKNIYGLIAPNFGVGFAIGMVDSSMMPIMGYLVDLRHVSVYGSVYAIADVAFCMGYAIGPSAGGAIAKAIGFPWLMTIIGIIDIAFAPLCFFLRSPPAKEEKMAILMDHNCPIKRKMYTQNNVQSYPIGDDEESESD
# Test: NVS_TR_rVMAT2: NovaScreen (NVS) Transporter Assay for Norway rat Vesicular Monoamine Transporter (VMAT2), neurotransmitter transporter (AID 2283376);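 also: actives lower the bound radioligand signal below the DMSO level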
# Summary of the method: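 Filter-based scintillation counting of radioligand bound to rat forebrain-derived VMAT2 protein, cell-free, 1 h post-dose. Signal loss relative to DMSO control scored; single-concentration duplicate screen (25 uM) followed by concentration-response testing of actives.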
SMILES,outcome,AC50
CCCOCC(=Nc1ccc(Cl)cc1C(F)(F)F)n1ccnc1,inactive,
Cc1cc(C2CC2)nc(Nc2ccccc2)n1,inactive,
CCC(=O)Nc1ccc(Cl)c(Cl)c1,,23.3 µM (active)
CSc1nc(NC(C)C)nc(NC(C)C)n1,inactive,
C[Si](Cn1cncn1)(c1ccc(F)cc1)c1ccc(F)cc1,,14.1 µM (active)
CC[C@H](C)[C@H]1O[C@]2(C=C[C@@H]1C)C[C@@H]1C[C@@H](C/C=C(\C)[C@@H](O[C@H]3C[C@H](OC)[C@@H](O[C@H]4C[C@H](OC)[C@@H](NC)[C@H](C)O4)[C@H](C)O3)[C@@H](C)/C=C/C=C3\CO[C@@H]4[C@H](O)C(C)=C[C@@H](C(=O)O1)[C@]34O)O2,,4.68 µM (active)

# Molecular target: human Norepinephrine Transporter (NET), SLC6A2 (gene 6530) (UniProt P23975)
# Sequence (P23975 whole entry, looked up): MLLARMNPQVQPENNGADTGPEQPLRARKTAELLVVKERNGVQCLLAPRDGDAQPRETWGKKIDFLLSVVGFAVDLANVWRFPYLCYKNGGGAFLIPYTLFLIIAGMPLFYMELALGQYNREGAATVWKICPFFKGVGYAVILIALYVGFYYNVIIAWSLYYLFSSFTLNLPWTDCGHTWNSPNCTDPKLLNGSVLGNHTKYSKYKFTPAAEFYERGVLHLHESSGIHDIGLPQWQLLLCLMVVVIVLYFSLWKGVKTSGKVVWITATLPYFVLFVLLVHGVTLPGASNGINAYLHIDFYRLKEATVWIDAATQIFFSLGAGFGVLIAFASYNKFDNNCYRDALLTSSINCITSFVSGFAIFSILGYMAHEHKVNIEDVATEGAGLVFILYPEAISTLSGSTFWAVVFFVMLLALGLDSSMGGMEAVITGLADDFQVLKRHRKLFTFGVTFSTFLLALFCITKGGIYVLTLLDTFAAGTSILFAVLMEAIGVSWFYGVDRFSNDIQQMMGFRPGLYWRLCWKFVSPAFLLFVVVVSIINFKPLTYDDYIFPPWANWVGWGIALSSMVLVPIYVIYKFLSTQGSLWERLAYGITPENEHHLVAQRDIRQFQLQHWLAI
# Test: NVS_TR_hNET: NovaScreen (NVS) Transporter Assay for human Norepinephrine Transporter (NET) (AID 2283377);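 also: cell-free membrane protein extracted from CHO cells expressing human NET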;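 as to AC50: displacement of radioligand from human NET seen as loss of scintillation signal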
# Summary of the method: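 CHO cell extracts expressing the transporter; tritiated or iodinated tracer displaced competitively; filtration plus scintillation readout at 1 h. Single-point duplicates at 25 uM, concentration series for follow-up; activity = signal drop relative to DMSO.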
SMILES,AC50,outcome
Cc1cc(C2CC2)nc(Nc2ccccc2)n1,3.82 µM (active),
CCC(=O)Nc1ccc(Cl)c(Cl)c1,4.14 µM (active),
CC(Oc1cccc(Cl)c1)C(=O)O (centres undefined),,inactive
C[Si](Cn1cncn1)(c1ccc(F)cc1)c1ccc(F)cc1,2.86 µM (active),
CC[C@H](C)[C@H]1O[C@]2(C=C[C@@H]1C)C[C@@H]1C[C@@H](C/C=C(\C)[C@@H](O[C@H]3C[C@H](OC)[C@@H](O[C@H]4C[C@H](OC)[C@@H](NC)[C@H](C)O4)[C@H](C)O3)[C@@H](C)/C=C/C=C3\CO[C@@H]4[C@H](O)C(C)=C[C@@H](C(=O)O1)[C@]34O)O2,5.29 µM (active),
